Source: PubChem BioAssay (several laboratories)
Only some compounds are listed: those with a hit (about 5.7% of all), similar ones and a draw of the others.
MPTP block – permeability transition pore inhibition. inhibition, % at 10 µM. 360,000 compounds, 1.4% hits. isolated mouse mitochondria, Ca2+ swelling absorbance, 30 min. AID 602449;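 active = inhibition of 50% or more, scaled per plate between neutral and stimulator controls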;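 note: 0% = DMSO wells given calcium and 100% = 1 mM EGTA wells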
GRIN3A LBD mod – modulators (binders) of human NR3A ligand-binding domain; NR3A LBD differential scanning fluorimetry, Tm shift; 0% = protein alone, 100% = glycine-bound protein; Tm shift relative to glycine control, % at 25 µM; 340,000 compounds, 2.5% hits; AID 1259313;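 active = melting temperature shift of at least 10% of the positive control shift, at one fixed dose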
Myeloid diff 2 – compounds promoting myeloid differentiation; ER-HoxA9 myeloid progenitors, lysozyme-GFP differentiation, flow cytometry; 360,000 compounds, 1% hits; calls only at 10 µM;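 active = normalized GFP-positive differentiation at or above the plate's own cutoff, the solvent-only control mean plus 3 SD; inconclusive = no clear call, values can overlap the other calls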;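 note: cells exposed to compound for four days before flow analysis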
FAS TE block – inhibitors of human fatty acid synthase thioesterase domain; P49327; recombinant FAS-TE, OMFH fluorogenic substrate, fluorescence endpoint; inhibition, % at 15 µM; 360,000 compounds, 0.67% hits; AID 602261;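 active = compounds whose normalised, plate-corrected inhibition of enzyme fluorescence in the single-dose primary screen is 50% or more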;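 note: 0% = DMSO with enzyme and 100% = substrate without enzyme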
Target sequence (P49327 whole entry, looked up, the tested form may be a part): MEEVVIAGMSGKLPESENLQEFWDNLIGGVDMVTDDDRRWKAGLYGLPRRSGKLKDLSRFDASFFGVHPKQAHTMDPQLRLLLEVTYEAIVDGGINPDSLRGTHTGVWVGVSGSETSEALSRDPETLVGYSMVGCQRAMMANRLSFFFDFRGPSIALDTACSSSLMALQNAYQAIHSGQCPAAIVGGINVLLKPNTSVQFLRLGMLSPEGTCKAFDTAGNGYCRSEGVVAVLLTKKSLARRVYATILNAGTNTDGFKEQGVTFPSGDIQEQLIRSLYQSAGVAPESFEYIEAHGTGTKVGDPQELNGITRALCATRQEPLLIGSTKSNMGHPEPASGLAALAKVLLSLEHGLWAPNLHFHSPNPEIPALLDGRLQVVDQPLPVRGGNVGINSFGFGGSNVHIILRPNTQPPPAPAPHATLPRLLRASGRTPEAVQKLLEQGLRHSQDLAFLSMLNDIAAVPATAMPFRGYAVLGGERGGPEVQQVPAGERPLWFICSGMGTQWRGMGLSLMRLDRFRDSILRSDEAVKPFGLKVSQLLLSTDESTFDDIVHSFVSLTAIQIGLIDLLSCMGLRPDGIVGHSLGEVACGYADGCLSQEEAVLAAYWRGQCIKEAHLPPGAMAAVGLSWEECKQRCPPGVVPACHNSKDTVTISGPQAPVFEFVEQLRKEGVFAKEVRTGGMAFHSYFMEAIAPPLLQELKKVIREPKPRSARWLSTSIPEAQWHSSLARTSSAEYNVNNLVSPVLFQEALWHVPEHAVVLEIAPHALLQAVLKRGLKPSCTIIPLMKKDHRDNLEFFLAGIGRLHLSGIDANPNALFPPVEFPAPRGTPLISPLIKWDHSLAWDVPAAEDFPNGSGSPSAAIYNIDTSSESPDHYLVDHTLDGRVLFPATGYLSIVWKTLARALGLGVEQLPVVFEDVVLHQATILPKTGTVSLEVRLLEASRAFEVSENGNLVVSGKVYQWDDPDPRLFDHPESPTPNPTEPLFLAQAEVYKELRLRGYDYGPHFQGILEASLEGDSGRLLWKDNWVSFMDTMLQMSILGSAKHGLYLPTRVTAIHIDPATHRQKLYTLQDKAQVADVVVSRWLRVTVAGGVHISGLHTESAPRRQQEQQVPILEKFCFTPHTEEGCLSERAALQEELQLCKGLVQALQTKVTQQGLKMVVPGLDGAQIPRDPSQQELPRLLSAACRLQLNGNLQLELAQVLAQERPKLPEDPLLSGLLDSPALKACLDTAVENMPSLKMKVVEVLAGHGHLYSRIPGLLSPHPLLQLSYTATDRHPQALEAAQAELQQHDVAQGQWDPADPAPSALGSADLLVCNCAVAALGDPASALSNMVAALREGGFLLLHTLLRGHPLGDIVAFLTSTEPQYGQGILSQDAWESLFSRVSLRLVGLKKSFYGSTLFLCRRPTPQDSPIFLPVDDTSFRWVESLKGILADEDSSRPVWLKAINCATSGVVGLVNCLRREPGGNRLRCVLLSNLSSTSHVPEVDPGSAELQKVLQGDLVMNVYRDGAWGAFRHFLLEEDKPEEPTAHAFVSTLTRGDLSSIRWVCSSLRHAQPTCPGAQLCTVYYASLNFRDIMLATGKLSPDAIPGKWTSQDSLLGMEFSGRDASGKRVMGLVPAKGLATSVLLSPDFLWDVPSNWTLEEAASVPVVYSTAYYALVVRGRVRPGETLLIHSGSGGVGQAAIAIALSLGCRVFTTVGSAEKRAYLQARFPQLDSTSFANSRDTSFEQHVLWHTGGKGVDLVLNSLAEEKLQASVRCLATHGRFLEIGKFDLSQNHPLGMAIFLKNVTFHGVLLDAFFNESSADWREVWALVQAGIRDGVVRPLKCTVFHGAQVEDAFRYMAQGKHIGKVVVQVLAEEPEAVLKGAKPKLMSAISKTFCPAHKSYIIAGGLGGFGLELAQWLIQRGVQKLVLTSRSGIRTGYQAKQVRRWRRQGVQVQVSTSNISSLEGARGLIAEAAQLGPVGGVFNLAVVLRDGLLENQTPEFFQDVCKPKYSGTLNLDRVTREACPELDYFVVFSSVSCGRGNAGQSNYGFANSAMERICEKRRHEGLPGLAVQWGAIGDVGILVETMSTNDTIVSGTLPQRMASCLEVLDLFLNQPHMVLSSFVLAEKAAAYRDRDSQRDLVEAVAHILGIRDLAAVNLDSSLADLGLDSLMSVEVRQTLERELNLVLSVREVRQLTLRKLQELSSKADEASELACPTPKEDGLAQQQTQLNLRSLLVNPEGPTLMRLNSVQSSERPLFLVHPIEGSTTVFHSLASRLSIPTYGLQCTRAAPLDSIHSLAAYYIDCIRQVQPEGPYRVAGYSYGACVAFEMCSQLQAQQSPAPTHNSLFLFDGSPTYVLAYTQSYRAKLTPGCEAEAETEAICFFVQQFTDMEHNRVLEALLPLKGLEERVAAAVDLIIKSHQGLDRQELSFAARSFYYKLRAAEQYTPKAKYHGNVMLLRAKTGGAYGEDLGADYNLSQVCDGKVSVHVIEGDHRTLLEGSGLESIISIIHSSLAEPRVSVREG
rCAG binder – binds r(CAG) RNA repeats; inhibition, % at 3 µM; 370,000 compounds, 1.3% hits; r(CAG) RNA repeat, TO-PRO-1 dye displacement fluorescence;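 active = inhibition above the plate cutoff, the mean of all test compounds on that plate plus 3 SD, cut at about 35% in these data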;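 note: 0% = DMSO alone and 100% = 100 µM mitoxantrone as full dye displacement; higher means more dye released from RNA so lower well fluorescence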
MPTP counter – Rhodamine 123 counter-screen of mitochondrial pore hits; shares compounds with MPTP block; 5,000 compounds, 78% hits; inhibition, % at 10 µM; AID 624504; isolated mitochondria, membrane potential, Rhodamine 123 fluorescence; in the data active = inhibition above about 22%;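 note: 0% = DMSO vehicle and 100% = positive control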
MPTP abs DR – dose response confirmation of mitochondrial permeability transition pore inhibitors; shares compounds with MPTP block; isolated mitochondria swelling, absorbance; IC50, µM; 780 compounds, 58% hits; AID 651561; in the data active = IC50 below about 20 µM
MPTP counter DR – MPTP inhibitor counter-screen activity, dose response; isolated mitochondria counterscreen, fluorescence read-out; IC50, µM; 780 compounds, 49% hits; shares compounds with MPTP block; in the data active = IC50 below about 80 µM
Active calls of the source: *; i = inactive; ? = inconclusive; . = no result shown; + = active, no number.

SMILES	MPTP block	GRIN3A LBD mod	Myeloid diff 2	FAS TE block	rCAG binder	MPTP counter	others
Cc1ccc(C2(c3noc(CN4CCC(c5ccncc5)CC4)n3)CCCC2)cc1	69.3*	-1.3	i	16.3	-7.0	46.4*
N#CC1=C(N)SC(N)=C(C#N)C1Cc1ccccc1	76.6*	-3.2	i	-73.3	13.9	72.9*
COc1ccc(CNC(=O)c2c(O)c3cccc4c3n(c2=O)CCC4)cc1OC	-7.6	1.6	i	-0.9	2.0	.
COc1ccccc1/C=C/C(=O)c1cc(Br)ccc1OC(=O)c1ccco1	57.0*	2.4	i	11.4	3.0	-9.4
COc1nc(Nc2cccc(F)c2)nc(OC)n1	0.2	-0.7	i	-4.3	-2.1	.
O=C(N/N=C/c1cccc(O)c1)c1csc2ccccc12	108.5*	22.3*	i	1.5	3.6	2.1	MPTP abs DR=1.07*;MPTP counter DR=>80
CCC(C)NS(=O)(=O)c1ccc(S(=O)(=O)N2CCCC3(CCCCC3)C2)cc1 (stereo not drawn)	88.0*	-6.1	i	30.4	-1.6	100.0*
C=CCc1cccc(/C=N/NC(=O)CCCNc2ccc(C)cc2)c1O	54.2*	12.3*	i	24.3	1.4	29.6*
Cc1onc(-c2ccccc2)c1CNC(=O)Nc1cccc(Cl)c1	77.9*	5.2	?	21.1	0.6	85.0*
CCn1nc2cc(C(=O)NCCc3cccs3)ccc2c1OC	1.2	0.9	i	-6.1	-6.8	.
O=C1CCCN2N=C(SCC(=O)Nc3cccc(F)c3)SC2=N1	50.1*	-2.4	i	-3.4	3.0	15.8	MPTP abs DR=i;MPTP counter DR=38.4*
CCCC1=NN(c2ccc([N+](=O)[O-])cc2)C(=O)/C1=C\N(C)C	77.7*	-8.3	i	10.2	6.5	25.6*
CN(C)CC/C=C1/c2cc(F)ccc2CSc2ccc(F)cc21	72.3*	-7.1	i	-9.3	3.1	-2.5	MPTP abs DR=14*;MPTP counter DR=>80
CC(C)N(C)C1CCN(C(=O)Nc2ccc(Cl)c(Cl)c2)CC1	21.4	-2.5	i	-4.6	-1.1	.
COC(=O)[C@]12C[C@H](CC(=O)NCCCCc3ccccc3)C(=O)N(Cc3ccc4c(c3)OCO4)C1=C[C@H](C(C)C)O[C@@H]2C1CC1	.	.	.	.	5.5	.
CCOC(=O)N1CCN(CCC(=O)c2ccc(Cl)cc2)CC1	103.1*	6.8	i	-3.2	0.9	4.4	MPTP abs DR=i;MPTP counter DR=>80
O=[N+]([O-])c1ccc(-c2c(O)c3ccccc3c3nc4ccccc4nc23)cc1	74.5*	-4.4	i	3.5	6.8	37.3*
COc1ccc(C(=O)NNC(=O)c2ccc(S(=O)(=O)N3CCCCC3)cc2)cc1	-0.7	2.1	i	1.0	0.2	.
CCOc1ccc(NC(=O)CNC(=O)c2cn(-c3ccccc3OC)c(=O)c3ccccc23)cc1	0.3	-0.8	i	-0.3	-1.9	.
CN(c1ccccc1)S(=O)(=O)c1cccc(NC(=O)c2ccc(Cl)c([N+](=O)[O-])c2)c1	95.1*	4.4	i	44.2	9.3	84.3*
CCCCNC(=O)C[C@H]1C[C@@]2(C(=O)OC)C(=C[C@H](C(C)(C)C)O[C@@H]2C)N(Cc2ccc3c(c2)OCO3)C1=O	.	.	.	.	0.2	.
CCO[C@H]1OC(C(=O)N2CCOCC2)=C[C@@H](C)[C@@H]1CCCO	-0.3	-1.0	i	-11.2	-0.6	.
O=C1NCN(c2ccccc2)C12CCN(CCCC(c1ccc(F)cc1)c1ccc(F)cc1)CC2	100.3*	0.0	i	26.4	3.5	-24.8	MPTP abs DR=7.31*;MPTP counter DR=30.8*
CC1CCN(C(=O)CSc2nc(C(C)C)nc3c2c(=O)n(C)c(=O)n3C)CC1	0.2	0.8	i	-0.5	-9.4	.
NC(=O)c1ncn([C@@H]2O[C@H](C(=O)N[C@H](Cc3c[nH]c4ccccc34)C(=O)N3CCN(CC(=O)N4CCCC4)CC3)[C@@H](O)[C@H]2O)n1	.	.	.	.	0.0	.
FC(F)(F)c1ccccc1Cc1c(-c2ccco2)nc2c3ccccc3ccn12	.	.	.	.	19.4	.
CSc1ccc2c(c1)N(CCC1CCCCN1C)c1ccccc1S2 (stereo not drawn)	85.4*	-0.5	i	4.5	8.1	-22.1	MPTP abs DR=4.79*;MPTP counter DR=56*
